# From PubChem BioAssay (NCATS)
# Records with an inconclusive call do not appear. The source made the active and inactive calls. Unless noted, calls come from the whole dose curve; as a rule, active = well fitted curve in the direction sought with a large enough effect; inconclusive = small, poorly fitted or top-dose-only effect, or another doubt; inactive = no such curve, though single readings can be large; an effect the other way counts as inactive or inconclusive.
# Columns and labels:
# [1] = qHTS profiling of the MIPE4 collection as inhibitors of Plasmodium falciparum (3D7) proliferation (AID 743344; call rule not given here;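 note: scaled between DMSO vehicle wells and 0.29 µM artemisinin as full inhibition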); settings: P. falciparum 3D7 in erythrocytes, SYBR Green DNA fluorescence, 72 h; at 28.5 µM unless noted
# Method in brief: (§1)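 Parasite DNA was quantified by SYBR Green I fluorescence (ex 485, em 535 nm) after overnight lysis in saponin/Triton buffer at room temperature. Cultures at 0.3% parasitemia and 2.5% hematocrit were first exposed to compound for 72 h at 37 C; signals were normalised to artemisinin (0.29 uM) and vehicle wells.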
# [2] = qHTS profiling of the MIPE4 collection as inhibitors of Plasmodium falciparum (DD2) proliferation (AID 743345; call rule not given here); settings: P. falciparum Dd2 in erythrocytes, SYBR Green DNA, 72 h; at 28.5 µM unless noted
# Method in brief: as §1
# [3] = qHTS profiling of the MIPE4 collection as inhibitors of Plasmodium falciparum (DD2) proliferation (Rep 2) (AID 743346; call rule not given here); settings: P. falciparum Dd2 in erythrocytes, SYBR Green DNA, 72 h; at 28.5 µM unless noted
# Method in brief: as §1
# [4] = qHTS profiling of the MIPE4 collection as inhibitors of Plasmodium falciparum (HB3) proliferation (AID 743347; call rule not given here;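 note: plate controls were DMSO vehicle wells for no effect and artemisinin wells for full effect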); settings: P. falciparum HB3 in erythrocytes, SYBR Green DNA, 72 h; at 28.5 µM unless noted
# Method in brief: as §1
# [5] = High-throughput drug toxicity screening in the BPDCN cell line Gen2.2 (AID 1224824; call rule not given here;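 note: cells exposed to compounds for 48 h before reading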); settings: Gen2.2 BPDCN cells; at 45.8 µM (top of the series) unless noted
# Method in brief: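 Gen2.2 cells (500/well) in phenol red-free RPMI with 10% FBS were exposed to compounds for 48 h at 37 °C, 5% CO2. Viability was read by CellTiter-Glo luminescence and normalized to DMSO (100%) and 9.2 uM bortezomib (0%).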
# [6] = High-throughput drug toxicity screening in the BPDCN cell line Cal-1 (AID 1224825; call rule not given here); settings: Cal-1 BPDCN cell viability, qHTS; at 45.8 µM (top of the series) unless noted
# Method in brief: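 Viability of the BPDCN line Cal-1 is measured as ATP-based luminescence (CellTiter-Glo) following 48 h incubation with compounds. Percent activity uses DMSO-treated wells as 100% and 9.2 uM bortezomib as 0%.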
# [7] = qHTS assay for measurement of the activity of small molecule inhibitors on Zika virus induced Caspase-3 activity in human iPSC derived neural progenitor cells (hNPCs) (AID 1224857); note: % of control where 0% means no effect; nearly all actives have a fitted effect of over 65% in size
# Method in brief: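 Values are percent inhibition of virus-induced caspase-3/7 signal, scaled between uninfected cells and ZIKV-infected cells. Infection used 2 FFU/cell for 6 h after 1 h compound exposure.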
# [8] = qHTS assay for measurement of the activity of small molecule inhibitors on Zika virus induced Caspase-3 activity in human astrocytoma cells (AID 1224859);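 note: plate controls were ZIKV-infected untreated cells for no effect and uninfected cells for full effect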
# Method in brief: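 Compound added 1 h pre-infection; ZIKV 2 FFU/cell on SNB-19 cells, 6 h, 37 C/5% CO2. Caspase-Glo 3/7 luminescence; values as % inhibition of ZIKV-induced caspase activity.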
# [9] = qHTS Screen of the MIPE 4.0 Collection Against Ewings Sarcoma (TC71) (AID 1259253); note: nearly all actives have a fitted effect of over 40% in size; note: potency is the fitted concentration of half-maximal effect
# Method in brief: (§2)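 Compound titrations go onto adherent log-phase cells 4 h after seeding, incubate 48 h at 37C, then CellTiter-Glo luminescence reports viability relative to DMSO and cell-free controls.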
# [10] = qHTS Screen of the MIPE 4.0 Collection Against Ewings Sarcoma (EW8) (AID 1259255); note: nearly all actives have a fitted effect of over 35% in size; note: potency is the fitted concentration of half-maximal effect;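 for viability: 100% = DMSO-treated cells and 0% = medium-only wells without cells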
# Method in brief: as §2
# [11] = qHTS Screen of the MIPE 4.0 Collection Against Ewings Sarcoma (TC32) (AID 1259256); note: nearly all actives have a fitted effect of over 45% in size; note: potency is the fitted concentration of half-maximal effect
# Method in brief: as §2
# [12] = qHTS Screen of the MIPE 4.0 Collection Against Ewings Sarcoma (RDES) (AID 1259252); note: nearly all actives have a fitted effect of over 35% in size; note: potency is the fitted concentration of half-maximal effect
# Method in brief: as §2
# [13] = P-glycoprotein substrates identified in KB-8-5-11 adenocarcinoma cell line, qHTS therapeutic library screen (AID 1346987); note: nearly all actives have a fitted effect of over 65% in size; note: potency is the fitted concentration of half-maximal effect
# Method in brief: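 In this qHTS, P-gp-rich KB-8-5-11 cells received library compounds across a concentration range. Viability was quantified by luminescence after 72 h at 37 degree C.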
# [14] = qHTS Assay for Identifying Gametocytocidal Compounds (AID 743244);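 note: % is set by controls: 0 for no effect and ±100 for the full control effect; actives lower the fluorescent signal which means gametocytes are killed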; settings: P. falciparum 3D7 stage III-V gametocytes, alamarBlue, 72 h; max response: stronger effect = lower value
# Method in brief: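 Stage III–V gametocytes of P. falciparum 3D7 were seeded at 20,000 cells/well onto pre-dispensed compounds. After 72 h, 37 °C, 5% CO2, alamarBlue was added for another 24 h.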
# [15] = P-glycoprotein substrates identified in KB-3-1 adenocarcinoma cell line, qHTS therapeutic library screen (AID 1346986); note: nearly all actives have a fitted effect of over 60% in size
# Method in brief: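 Using luminescence to quantify ATP, parental and P-gp-overexpressing KB cells were compared after 72 h compound titration. KB-8-5-11 was also run with the P-gp inhibitor tariquidar.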
Structure (SMILES),"parasite growth, % of DMSO control [1] [%]","parasite growth remaining, % of DMSO control (lower = more inhibition) [2] [%]","parasite growth, % of control (lower = inhibition) [3] [%]","growth, % of control [4] [%]","cell viability, % of control (lower = more cytotoxic) [5] [%]",viability (% of control) [6] [%],Potency [7],Potency [8],Potency [9],Potency [10],Potency [11],Potency [12],Potency [13],max response [14],Potency [15]
NC(=NCCCCCCN=C(N)N=C(N)Nc1ccc(Cl)cc1)N=C(N)Nc1ccc(Cl)cc1,12.4,6.46,22,6.76,6.22,2.49,inactive,inactive,4180 nM (active),9350 nM (active),7430 nM (active),–,–,–,–
CC(=O)[C@]1(O)Cc2c(O)c3c(c(O)c2[C@@H](O[C@H]2C[C@H](N)[C@@H](O)[C@H](C)O2)C1)C(=O)c1ccccc1C3=O,27.7,46.3,49,11.5,6.08,4.63,inactive,–,37.2 nM (active),18.7 nM (active),4.7 nM (active),59 nM (active),833 nM (active),–,–
C[C@H]1O[C@H](O[C@H]2[C@H](O)[C@@H](O)[C@@H](O[C@H]3[C@H](O)[C@@H](O)C(O)O[C@H]3CO)O[C@H]2CO)[C@H](O)[C@@H](O)[C@H]1N[C@H]1C=C(CO)[C@@H](O)[C@H](O)[C@@H]1O (some centres undefined),92.3,–,88.4,103,193,134,inactive,inactive,inactive,inactive,inactive,–,inactive,–,–
Cc1nc(NC(=O)N2CCC[C@@H]2C(N)=O)sc1-c1ccnc(C(C)(C)C(F)(F)F)c1,13.3,–,24,5.19,21,65.8,inactive,–,11800 nM (active),23500 nM (active),6620 nM (active),1480 nM (active),6620 nM (active),–,–
Oc1cc2c(cc1O)C1c3ccc(O)c(O)c3OCC1(O)C2 (centres undefined),13,106,15.2,9.94,167,105,inactive,inactive,inactive,inactive,inactive,–,inactive,–,–
C#CCC(Cc1cnc2nc(N)nc(N)c2n1)c1ccc(C(=O)N[C@@H](CCC(=O)O)C(=O)O)cc1 (some centres undefined),21.7,8.51,9.31,18,51.7,36.9,–,inactive,37.2 nM (active),37.2 nM (active),33.2 nM (active),37.2 nM (active),41.8 nM (active),4% (inactive),–
C[C@H](NC(=O)[C@@H](O)c1cc(F)cc(F)c1)C(=O)N[C@@H]1C(=O)N(C)c2ccccc2-c2ccccc21,11,12.1,–,8.44,165,103,–,inactive,20900 nM (active),inactive,inactive,inactive,inactive,–,–
CC(C)(O)CC[C@@H](O)[C@](C)(O)[C@H]1CC[C@@]2(O)C3=CC(=O)[C@@H]4C[C@@H](O)[C@@H](O)C[C@]4(C)[C@@H]3CC[C@]12C,385,110,122,674,104,104,–,inactive,inactive,inactive,inactive,inactive,inactive,–,–
CC(=O)NC(CS)C(=O)O (centres undefined),101,97.9,118,60.7,87,93.6,–,inactive,inactive,inactive,inactive,inactive,inactive,–,–
O=C(c1ccc(F)cc1)N1CCC[C@H](c2nc(-c3ccc(F)cc3)no2)C1,74.1,94.6,70.9,82.2,93.8,111,–,inactive,inactive,inactive,inactive,inactive,118 nM (active),–,–
COc1cccc2c1C(=O)c1c(O)c3c(c(O)c1C2=O)C[C@@](O)(C(C)=O)C[C@H]3O[C@H]1C[C@H](N)[C@H](O)[C@H](C)O1,13.5,5.82,6.6,6.78,3.75,3.72,–,inactive,66.2 nM (active),52.6 nM (active),46.9 nM (active),41.8 nM (active),–,–,–
Cc1ccccc1C(=O)Nc1ccc(C(=O)N2CCCC(O)c3cc(Cl)ccc32)c(C)c1 (centres undefined),22.8,75.6,–,24.6,129,104,–,inactive,inactive,inactive,inactive,–,inactive,1.39% (inactive),inactive
CCC[C@H]1C[C@H](C(=O)N[C@@H]([C@@H]2O[C@@H](SC)[C@@H](O)[C@@H](O)[C@@H]2O)[C@H](C)Cl)N(C)C1,30.4,36,24.6,25.3,155,128,–,inactive,inactive,inactive,inactive,inactive,inactive,–,–
CCn1c(=O)c2c(nc(C=Cc3ccc(OC)c(OC)c3)n2C)n(CC)c1=O,37.9,83.4,34.2,47.9,193,99.5,–,inactive,inactive,inactive,inactive,inactive,inactive,–,–
